This note sets out measurements from PubChem BioAssay.

Inconclusive results are not listed. For part of these data: Results with a measured potency or affinity are listed apart. The source made the active and inactive calls. No stated cut-off is given here; in the data, active means fluorescence slope change above about 50%; inconclusive means mostly about 31% to 49%; inactive means weaker than that.

A short description of assay [1]: blockers of polyQ-driven CASP3 activation – cell-based (AID 1583). Conditions: polyglutamine-induced caspase-3 activation, cell assay; stronger effect = higher value;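 tested at 10 µM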.
Assay [2] is described as follows: yeast 75Q aggregation reduction – 75Q-TubU reporter (AID 1593). Conditions: Yeast 75Q polyglutamine aggregation reporter.
Assay [3] is described as follows: restoration of touch response, mutant HTT neurons – whole organism, C. elegans mechanosensory neurons, N-terminal huntingtin (AID 1599). Conditions: C. elegans polyQ-huntingtin mechanosensory neurons, stronger effect = higher value.
A short description of assay [4]: blockers of cytochrome c efflux from mitochondria – biochemical, purified mitochondria (AID 1603).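 Further: mouse liver mitochondria challenged with calcium chloride; signal normalized to the plate average as 100%.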 Conditions: stronger effect = lower value.
Assay [5] can be described thus: polyglutamine aggregate formation blockers (AID 1604). As to conditions: polyglutamine-induced protein aggregation inhibition assay; stronger effect = higher value; tested at 2.5 µM.
Assay [6] is described as follows: glutamate transport activators, MN-1 cells, MN-1 cell line (AID 1612).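 Further: tested at 1 µM final; 0% = mean of DMSO vehicle wells on each plate; positive means more glutamate uptake than control and negative means less.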 As to conditions: MN-1 motor neuron cells, stronger effect = higher value.
Assay [7] is described as follows: GFP-Q80 aggregate reduction, neuronal-like cells, cell-based, NGF-treated PC12, GFPQ80 (AID 1614).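 Further: lower means fewer inclusions and 0 means no inclusions at all.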 Conditions: PC12 NGF-treated GFP-polyQ80 inclusion reduction.
Assay [8] in a line: 75Q-TubH aggregate inhibition, S. cerevisiae, yeast (AID 1616). Conditions: S. cerevisiae 75Q-TubH polyglutamine aggregation suppression; stronger effect = higher value.
For assay [9], the target named is Huntingtin (Homo sapiens) (UniProt P42858). The assay can be described thus: mutant huntingtin aggregation blockers – QA1, dose response (AID 1584). As to conditions: in vitro mutant huntingtin aggregation assay; confirmation test; at 10 µM; stronger effect = lower value.
Sequence of Huntingtin (Homo sapiens) (P42858 whole entry, looked up): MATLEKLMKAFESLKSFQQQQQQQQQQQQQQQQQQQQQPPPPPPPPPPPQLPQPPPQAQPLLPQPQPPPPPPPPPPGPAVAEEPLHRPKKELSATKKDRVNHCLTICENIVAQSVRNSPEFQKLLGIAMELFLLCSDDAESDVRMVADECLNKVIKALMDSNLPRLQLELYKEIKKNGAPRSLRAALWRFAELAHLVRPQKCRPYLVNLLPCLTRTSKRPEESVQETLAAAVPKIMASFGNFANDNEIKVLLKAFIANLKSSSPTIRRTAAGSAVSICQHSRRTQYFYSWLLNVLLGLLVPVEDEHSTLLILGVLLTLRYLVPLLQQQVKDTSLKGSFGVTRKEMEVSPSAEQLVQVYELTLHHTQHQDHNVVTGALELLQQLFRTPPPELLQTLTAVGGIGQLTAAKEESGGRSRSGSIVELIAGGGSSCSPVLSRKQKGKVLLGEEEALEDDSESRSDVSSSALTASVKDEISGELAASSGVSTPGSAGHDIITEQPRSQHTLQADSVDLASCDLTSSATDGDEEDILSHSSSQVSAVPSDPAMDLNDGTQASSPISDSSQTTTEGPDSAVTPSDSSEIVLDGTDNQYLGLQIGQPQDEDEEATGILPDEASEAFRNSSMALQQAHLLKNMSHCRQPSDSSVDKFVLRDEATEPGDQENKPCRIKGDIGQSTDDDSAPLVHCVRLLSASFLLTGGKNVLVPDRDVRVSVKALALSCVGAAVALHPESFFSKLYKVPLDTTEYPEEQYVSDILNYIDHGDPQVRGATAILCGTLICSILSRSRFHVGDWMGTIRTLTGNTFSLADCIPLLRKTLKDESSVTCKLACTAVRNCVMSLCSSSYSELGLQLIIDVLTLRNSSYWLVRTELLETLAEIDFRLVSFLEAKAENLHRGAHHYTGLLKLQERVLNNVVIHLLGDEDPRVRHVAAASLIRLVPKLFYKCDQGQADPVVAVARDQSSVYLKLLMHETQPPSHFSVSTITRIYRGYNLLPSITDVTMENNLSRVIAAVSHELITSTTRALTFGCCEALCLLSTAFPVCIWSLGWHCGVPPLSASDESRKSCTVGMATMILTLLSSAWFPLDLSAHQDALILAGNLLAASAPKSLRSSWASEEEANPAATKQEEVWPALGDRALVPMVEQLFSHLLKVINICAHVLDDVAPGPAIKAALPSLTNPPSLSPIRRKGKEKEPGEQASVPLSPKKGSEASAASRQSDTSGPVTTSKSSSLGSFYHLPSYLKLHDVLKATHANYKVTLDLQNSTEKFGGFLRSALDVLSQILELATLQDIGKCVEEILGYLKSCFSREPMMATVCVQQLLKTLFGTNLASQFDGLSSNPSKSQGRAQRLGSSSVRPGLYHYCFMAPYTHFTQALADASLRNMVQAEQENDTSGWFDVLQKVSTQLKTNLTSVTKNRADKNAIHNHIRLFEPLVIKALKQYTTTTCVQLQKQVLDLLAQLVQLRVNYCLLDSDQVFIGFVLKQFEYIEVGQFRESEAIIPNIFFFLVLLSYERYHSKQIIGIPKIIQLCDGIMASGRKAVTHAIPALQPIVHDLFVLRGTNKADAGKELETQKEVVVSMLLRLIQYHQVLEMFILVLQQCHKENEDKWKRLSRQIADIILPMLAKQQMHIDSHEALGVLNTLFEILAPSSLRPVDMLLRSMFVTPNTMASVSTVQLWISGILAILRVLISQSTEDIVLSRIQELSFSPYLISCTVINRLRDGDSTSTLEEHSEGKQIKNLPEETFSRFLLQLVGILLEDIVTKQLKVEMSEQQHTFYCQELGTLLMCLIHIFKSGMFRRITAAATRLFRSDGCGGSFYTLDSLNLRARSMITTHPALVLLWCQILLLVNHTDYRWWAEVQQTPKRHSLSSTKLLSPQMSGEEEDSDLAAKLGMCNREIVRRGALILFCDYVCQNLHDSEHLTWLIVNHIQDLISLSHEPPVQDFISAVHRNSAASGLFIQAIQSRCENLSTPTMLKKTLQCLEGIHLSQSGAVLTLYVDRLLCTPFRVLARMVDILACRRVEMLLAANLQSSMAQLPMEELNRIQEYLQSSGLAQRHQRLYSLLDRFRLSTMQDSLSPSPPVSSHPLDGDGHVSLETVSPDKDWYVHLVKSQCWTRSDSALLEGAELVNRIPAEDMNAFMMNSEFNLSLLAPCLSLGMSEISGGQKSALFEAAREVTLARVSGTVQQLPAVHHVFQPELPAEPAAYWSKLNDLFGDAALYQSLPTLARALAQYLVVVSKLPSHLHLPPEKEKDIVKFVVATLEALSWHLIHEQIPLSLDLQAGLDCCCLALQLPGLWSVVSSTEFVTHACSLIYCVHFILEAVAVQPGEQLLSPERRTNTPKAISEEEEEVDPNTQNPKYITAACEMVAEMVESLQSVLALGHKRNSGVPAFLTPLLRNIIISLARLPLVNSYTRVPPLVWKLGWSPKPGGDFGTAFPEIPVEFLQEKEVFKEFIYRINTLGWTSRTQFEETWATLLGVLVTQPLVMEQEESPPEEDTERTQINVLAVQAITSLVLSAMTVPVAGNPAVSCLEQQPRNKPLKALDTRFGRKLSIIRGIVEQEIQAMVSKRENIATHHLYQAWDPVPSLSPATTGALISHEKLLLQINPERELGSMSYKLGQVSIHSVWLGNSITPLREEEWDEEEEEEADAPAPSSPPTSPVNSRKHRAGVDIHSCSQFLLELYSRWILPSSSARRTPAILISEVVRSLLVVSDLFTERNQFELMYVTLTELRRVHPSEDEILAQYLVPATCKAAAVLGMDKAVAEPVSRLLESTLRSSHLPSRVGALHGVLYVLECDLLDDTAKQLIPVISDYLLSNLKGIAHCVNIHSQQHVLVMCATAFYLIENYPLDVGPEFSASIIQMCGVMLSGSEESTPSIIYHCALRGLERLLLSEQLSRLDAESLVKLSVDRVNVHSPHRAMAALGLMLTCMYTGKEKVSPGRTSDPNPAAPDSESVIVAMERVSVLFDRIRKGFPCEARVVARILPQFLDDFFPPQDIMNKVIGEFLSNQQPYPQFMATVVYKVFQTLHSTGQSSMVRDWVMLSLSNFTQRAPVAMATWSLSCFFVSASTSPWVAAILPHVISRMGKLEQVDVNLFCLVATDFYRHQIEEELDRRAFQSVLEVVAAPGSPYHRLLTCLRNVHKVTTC
Assay [10] in a line: rescue of PC12 cells from polyQ htt toxicity – LDH release (AID 1610). Conditions: PC12 mutant huntingtin toxicity, final LDH at 4 uM, stronger effect = lower value.
Assay [11] addresses ATP-dependent translocase ABCB1 (Homo sapiens) (UniProt P08183). Description: P-glycoprotein substrate transport blockade – cell-based (AID 377). Conditions: MDR1-expressing cells, fluorescent substrate accumulation slope; stronger effect = higher value; concentration not given here.

Sequence of ATP-dependent translocase ABCB1 (Homo sapiens) (P08183 whole entry, looked up): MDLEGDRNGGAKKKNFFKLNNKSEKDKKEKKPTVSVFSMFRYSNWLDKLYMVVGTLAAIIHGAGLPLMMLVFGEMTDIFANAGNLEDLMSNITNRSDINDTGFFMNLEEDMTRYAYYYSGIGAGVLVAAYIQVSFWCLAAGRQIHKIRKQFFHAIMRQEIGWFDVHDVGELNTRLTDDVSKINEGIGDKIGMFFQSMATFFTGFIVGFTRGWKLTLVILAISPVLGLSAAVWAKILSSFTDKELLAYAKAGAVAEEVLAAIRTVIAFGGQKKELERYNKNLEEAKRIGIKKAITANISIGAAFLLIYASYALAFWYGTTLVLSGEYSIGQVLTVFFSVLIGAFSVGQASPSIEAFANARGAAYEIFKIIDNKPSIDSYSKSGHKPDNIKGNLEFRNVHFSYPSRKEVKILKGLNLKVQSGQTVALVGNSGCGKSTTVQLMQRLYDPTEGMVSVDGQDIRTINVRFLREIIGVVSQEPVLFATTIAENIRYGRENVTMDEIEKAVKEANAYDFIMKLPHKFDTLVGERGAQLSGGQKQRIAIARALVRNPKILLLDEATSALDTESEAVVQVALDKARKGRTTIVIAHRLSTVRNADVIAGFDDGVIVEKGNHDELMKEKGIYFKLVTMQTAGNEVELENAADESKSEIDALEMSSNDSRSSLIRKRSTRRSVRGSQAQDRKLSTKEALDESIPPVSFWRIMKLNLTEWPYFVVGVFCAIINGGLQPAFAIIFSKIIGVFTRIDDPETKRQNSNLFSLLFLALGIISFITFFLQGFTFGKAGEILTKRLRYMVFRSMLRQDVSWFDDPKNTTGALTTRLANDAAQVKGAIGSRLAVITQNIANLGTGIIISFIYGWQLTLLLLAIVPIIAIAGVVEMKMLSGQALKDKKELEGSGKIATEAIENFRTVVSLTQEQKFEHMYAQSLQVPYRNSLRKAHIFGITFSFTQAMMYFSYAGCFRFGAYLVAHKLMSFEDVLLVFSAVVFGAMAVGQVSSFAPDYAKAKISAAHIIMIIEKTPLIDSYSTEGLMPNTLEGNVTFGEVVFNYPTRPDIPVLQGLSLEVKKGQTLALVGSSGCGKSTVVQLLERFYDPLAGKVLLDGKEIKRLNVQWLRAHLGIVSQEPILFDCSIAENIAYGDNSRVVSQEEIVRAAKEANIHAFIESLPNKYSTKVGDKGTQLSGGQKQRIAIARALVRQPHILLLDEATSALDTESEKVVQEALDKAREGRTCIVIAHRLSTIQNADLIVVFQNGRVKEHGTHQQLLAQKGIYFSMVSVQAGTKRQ

As for `CN1CC[C@]23c4c5ccc(O)c4O[C@H]2C(=O)CCC3[C@H]1C5` (some centres not stated), the inhibition in assay [1] turned out to be 7.55%. Moreover, the score in assay [2] amounted to 1.13. In assay [3], the rescue above control is -11.3. For the same molecule, the cytochrome c release ratio in [4] was 1.11. Besides, the inhibition of aggregation in [5] was -0.68%. In addition, in assay [6], the glutamate uptake change came to 20.7%. The inclusion score in [7] stood at 2. In addition, the aggregation suppression score in assay [8] was found to be 1.27.
Regarding `CN1C2CC(OC(=O)[C@H](CO)c3ccccc3)C[C@H]1CC2O` (some centres not stated), the inhibition in [1] amounted to 17.4%. In addition, the score in assay [2] amounted to 1.3. The rescue above control in assay [3] is -1.97. The cytochrome c release ratio in assay [4] came to 0.75. In addition, the inhibition of aggregation in [5] worked out at 83.9%. Also, the glutamate uptake change in assay [6] came to 4.44%. Moreover, the inclusion score in assay [7] is 2. Moreover, the aggregation suppression score in [8] was determined as 1.3.
Consider `ClC1=C(Cl)C2(Cl)C3C4CC(C5OC45)C3C1(Cl)C2(Cl)Cl` (configuration not stated), for which the inhibition in assay [1] was 8.56%. The score in [2] turned out to be 0. The rescue above control in [3] stood at 3.84. Also, the cytochrome c release ratio in assay [4] amounted to 1.81. For the same molecule, the inhibition of aggregation in assay [5] was 72.4%. In assay [6], the glutamate uptake change is -23.9%. In assay [8], this molecule gave an aggregation suppression score of 0.719.
On to `C[C@@]1(C(=O)O)CC[C@]2(C)CC[C@]3(C)C4=CC=C5C=C(O)C(=O)C=C5[C@]4(C)CC[C@@]3(C)[C@@H]2C1`, for which the aggregation ratio in assay [9] is 0.487. For the same molecule, the score in assay [2] came to 1.77. Besides, the cytochrome c release ratio in [4] was 3.7. Also, the inhibition of aggregation in assay [5] worked out at 11.8%. Moreover, in assay [10], the normalised LDH release stood at 0.996. Further, the glutamate uptake change in [6] was -13.4%. Moreover, the aggregation suppression score in assay [8] stood at 1.23.
Take `CCC(=O)C(CC(C)N(C)C)(c1ccccc1)c1ccccc1` (configuration not stated): in assay [1], the inhibition was -9.47%. The score in [2] is 1.06. In addition, the rescue above control in assay [3] worked out at 0.15. Besides, in [4], the cytochrome c release ratio was 0.89. Moreover, in [5], the inhibition of aggregation came out at 21.1%. Moreover, the glutamate uptake change in assay [6] is 7.77%. Also, in assay [7], the inclusion score came to 2. The molecule further displayed an aggregation suppression score in [8] of 0.899.
For `CNC(C)Cc1ccc2c(c1)OCO2` (configuration not stated), in assay [1], the inhibition is -3.07%. In assay [2], this molecule had a score of 0.95. In assay [3], this molecule showed a rescue above control of -0.64. Besides, the cytochrome c release ratio in assay [4] is 0.84. Moreover, the inhibition of aggregation in assay [5] amounted to 0.68%. In addition, the glutamate uptake change in assay [6] is -3.54%. Moreover, the inclusion score in assay [7] was 2. This molecule registered an aggregation suppression score in assay [8] of 1.38.
As for `CNC(C)C(=O)c1ccccc1` (configuration not stated), in assay [1], the inhibition is -15.1%. The same molecule gave a score in assay [2] of 1.02. In assay [3], this molecule showed a rescue above control of -6.75. Besides, the cytochrome c release ratio in assay [4] came out at 1.05. Also, the inhibition of aggregation in [5] was determined as 49.7%. In assay [6], the glutamate uptake change was -3.86%. Besides, the inclusion score in assay [7] came out at 2. Also, the aggregation suppression score in [8] came to 1.11.
For `COc1cc(CCN)cc(OC)c1OC`, the inhibition in [1] was 8.49%. This molecule also registered a score in assay [2] of 1.47. Besides, the rescue above control in assay [3] is -5.41. Moreover, the cytochrome c release ratio in [4] stood at 0.91. In assay [5], the inhibition of aggregation turned out to be 22.4%. Moreover, the glutamate uptake change in assay [6] is -3.12%. Further, in assay [7], the inclusion score was determined as 2. This molecule also yielded an aggregation suppression score in assay [8] of 1.23.
For the molecule `CC1CC[C@@]2(NC1)OC1CC3C4CC=C5CC(O)CCC5(C)C4CCC3(C)C1[C@@H]2C` (some centres not stated), the inhibition in assay [1] worked out at 0.23%. In assay [2], this molecule yielded a score of 1.05. For the same molecule, the rescue above control in assay [3] was -8.79. In addition, the cytochrome c release ratio in assay [4] was 1.04. In addition, in assay [5], the inhibition of aggregation amounted to 64.7%. Further, the glutamate uptake change in assay [6] is -2.74%. The inclusion score in [7] amounted to 2. For the same molecule, in assay [8], the aggregation suppression score is 0.556.
On to `O=c1ccc2cc(O[C@H]3O[C@H](CO)[C@@H](O)[C@H](O)[C@H]3O)c(O)cc2o1`, for which the inhibition in [1] is -25.3%. The score in assay [2] came to 0.99. In [3], this molecule displayed a rescue above control of -9.34. Further, the cytochrome c release ratio in assay [4] was determined as 0.66. In [5], the inhibition of aggregation came to 56.9%. In addition, in assay [6], the glutamate uptake change turned out to be 21.7%. Also, the inclusion score in [7] stood at 2. The aggregation suppression score in assay [8] was found to be 0.763.
As for `CCNC(C)Cc1cccc(C(F)(F)F)c1` (configuration not stated), the fluorescence slope change in [11] is 23.3% (inactive). Moreover, the inhibition in assay [1] was -12%. The same molecule returned a score in assay [2] of 1.17. This molecule also returned a rescue above control in [3] of -3.67. In assay [4], the cytochrome c release ratio is 0.91. For the same molecule, the inhibition of aggregation in assay [5] was 15.7%. The glutamate uptake change in [6] is -14.9%. Besides, the inclusion score in assay [7] came to 2. The aggregation suppression score in assay [8] stood at 1.24.
